Compounds without any hit were thinned out: in the full panel of roughly 83,000, 20% have a hit.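 The endpoint reported here, percent growth, reads 100 for growth as untreated, 0 for no net growth and -100 for all cells dead.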 Calls of active or inactive are those of the source. The calls were made as follows: active = growth percent below 10; inactive = the rest.
Test system: MDA-MB-468 breast
Test: NCI-60 one-dose screen, 48 h (100 = growth as untreated, 0 = no growth, -100 = all killed)
Details: 10 µM unless noted

Row | SMILES | growth
1 | CCOC(=O)c1cc2c(n1Cc1cc(OC)cc(OC)c1)-c1oncc1CCC2 | 22.4% (inactive)
2 | N#C/C(=C1\SC(=O)CN1c1ccccc1)c1nc2ccccc2s1 | 115% (inactive)
3 | Clc1ccc2sc(-c3ccccc3)nc2c1 | 68.9% (inactive)
4 | CC(=O)Nc1ccc(CC#N)cc1Br | 102% (inactive)
5 | O=C1C=CC2=C3c4cc(O)c(O)cc4CC3(O)COC2=C1O (configuration not stated) | 102% (inactive)
6 | N#CC1=C2NCCCNc3oc(nc3C#N)Cc3ccccc3CC(=N1)O2 | 75.1% (inactive)
7 | COC(=O)c1ccc(NC(=O)CSc2nc3ccccc3c(=O)n2-c2ccccc2)cc1 | 104% (inactive)
8 | COc1cc(CNC(=O)CSc2nc3ccccc3c(=O)n2Cc2cc(OC)c(OC)c(OC)c2)cc(OC)c1OC | 91.7% (inactive)
9 | Fc1ccc(-c2nc(-c3nc4ncccc4[nH]3)cc3c2[nH]c2ccccc23)cc1F | 49.5% (inactive)
10 | COc1ccc2ncccc2c1Cc1c(OC)ccc2ncccc12 | 8.37% (active)
11 | O=C(CCCCCCNC(=O)C(O)(O)C(F)(F)F)Nc1ccc(Cl)cc1 | 16.9% (inactive)
12 | C#CCNc1nc(NCCNC(=O)CCl)nc(N(C)CCCCc2ccccc2)n1 | 86% (inactive)
13 | O=C(Nc1ccccc1)c1ccco1 | 103% (inactive)
14 | COC(=O)C1=Nc2ccc(F)cc2/C1=C/c1sc(=S)[nH]c1O | 13.4% (inactive)
15 | O=C1CCCCC1(c1ccccc1)c1ccccc1 | 98.4% (inactive)
16 | CCN(CC)c1cc(C)c2cc(NC(=O)c3cccc(OC)c3)ccc2n1 | 83.9% (inactive)
17 | Cc1ccc(Cl)cc1Nc1nc(C(F)(F)F)ccc1C(=O)N/N=C/c1c(Cl)cccc1Cl | -13.1% (active)
